# Autophagy mod = alters autophagy in cells; MEF GFP-LC3 puncta imaging; test concentration mostly 10 µM; calls only at 10 µM (by protocol); hit rate 0.98% among 190,000; AID 463193;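 active = percentage of spot-positive cells more than 3 SD above its plate mean, without a fluorescence outlier flag or 80% toxicity; inconclusive = no clear call, values can overlap the other calls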;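 also: spot-positive cell cutoff set from DMSO-treated cells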
# PERK inhibitor = blocks human PERK kinase; CHO PERK-DD fusion, SEAP luminescence translation reporter; inhibition, % at 5.6 µM; hit rate 0.17% among 220,000;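 active = inhibition above the mean inhibition of all tested compounds plus 3 SD, set separately per screening campaign, cut at about 2.9% in these data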;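 also: PERK kinase domain activated by AP20187 dimerizer at 100 nM; 0% = DMSO with dimerizer and 100% = rapamycin at 8.4 µM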
# Target sequence (Q9NZJ5 whole entry, looked up, the tested form may be a part): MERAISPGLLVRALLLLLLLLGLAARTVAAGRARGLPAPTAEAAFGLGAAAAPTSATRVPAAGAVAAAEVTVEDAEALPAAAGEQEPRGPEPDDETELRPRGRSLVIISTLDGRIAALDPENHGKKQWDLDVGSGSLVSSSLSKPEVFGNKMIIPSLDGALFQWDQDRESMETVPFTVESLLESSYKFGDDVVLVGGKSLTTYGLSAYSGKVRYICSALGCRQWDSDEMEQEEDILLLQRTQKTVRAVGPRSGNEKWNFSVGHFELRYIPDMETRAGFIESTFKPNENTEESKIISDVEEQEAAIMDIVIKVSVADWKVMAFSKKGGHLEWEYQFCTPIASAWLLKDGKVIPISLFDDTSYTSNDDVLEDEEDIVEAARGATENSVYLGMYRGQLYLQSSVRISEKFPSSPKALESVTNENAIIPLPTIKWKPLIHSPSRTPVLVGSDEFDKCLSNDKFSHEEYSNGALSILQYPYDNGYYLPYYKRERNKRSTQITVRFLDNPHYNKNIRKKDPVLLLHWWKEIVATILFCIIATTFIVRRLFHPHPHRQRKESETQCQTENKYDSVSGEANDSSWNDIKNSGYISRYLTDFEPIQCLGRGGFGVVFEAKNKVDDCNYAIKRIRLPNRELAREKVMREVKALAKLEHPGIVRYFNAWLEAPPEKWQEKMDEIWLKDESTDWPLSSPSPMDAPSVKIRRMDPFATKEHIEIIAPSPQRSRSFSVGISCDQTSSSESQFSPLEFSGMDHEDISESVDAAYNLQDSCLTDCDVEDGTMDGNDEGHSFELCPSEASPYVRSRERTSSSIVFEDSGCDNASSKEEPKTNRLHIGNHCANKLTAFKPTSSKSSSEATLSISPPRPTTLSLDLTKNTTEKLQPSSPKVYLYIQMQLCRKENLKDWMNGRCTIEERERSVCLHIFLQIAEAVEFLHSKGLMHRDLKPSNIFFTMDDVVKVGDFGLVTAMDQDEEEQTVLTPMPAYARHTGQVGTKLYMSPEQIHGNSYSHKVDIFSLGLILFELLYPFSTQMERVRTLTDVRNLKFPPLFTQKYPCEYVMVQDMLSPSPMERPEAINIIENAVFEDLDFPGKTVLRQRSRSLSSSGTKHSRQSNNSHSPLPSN
# Insulin prom up = MIN6 insulin promoter up-regulation. MIN6 insulin promoter-GFP reporter, high-content imaging; active compounds read high. z-score at 5 µM. hit rate 0.3% among 190,000. AID 1625;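 active = z-score above 3 at 5 µM with at least 500 cells counted in the well; inconclusive = wells under 500 cells, flagged as cytotoxic or low count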
# eIF4E 4G PPI = blocks eIF4E binding to eIF4G; inhibition, % at 21.7 µM; TR-FRET eIF4E-eIF4GI(517-606) binding, 2 h; hit rate 0.37% among 220,000; AID 782; P63073+Q04637;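 active = inhibition above about 30%, limit read from the data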;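 also: 0% = full FRET control wells and 100% = background wells lacking eIF4GI fragment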
# Insulin prom inh = TRM-6 insulin promoter activity inhibition | TRM-6 cells (human fetal islet line), insulin promoter-eGFP reporter, imaging; reporter expression induced with tamoxifen | inhibition, % at 2 µM | hit rate 0.9% among 130,000;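 active = inhibition above the mean plus 3 SD, with well images judged a real hit on visual review, cut at about 60% in these data, passing the limit was not always enough; inconclusive = inhibition over the cutoff but images rejected on review; inactive = inhibition not above the cutoff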
# Active calls of the source: *; i = inactive; ? = inconclusive; . = no result shown; + = active, no number; [ ] = another dose, or the depositor's remark. An excerpt weighted towards active compounds, which were near 2% of everything screened.
SMILES,Autophagy mod,PERK inhibitor,Insulin prom up,eIF4E 4G PPI,Insulin prom inh
CCN(c1ccc(NS(=O)(=O)c2cc(Cl)ccc2Cl)cc1)C(C)C,i,0,0.17,3,69*
O=C(Nc1cccc(Cl)c1)c1cc(N=Nc2ccc([N+](=O)[O-])cc2Cl)ccc1O,.,0,-0.18,33*,.
Cn1c(-c2c(N)n(CCCc3ccccc3)c3nc4ccccc4nc23)nc2ccccc21,+,-1,0.57,-18,-28
CC(C)c1cc(C(=O)Nc2cccc(Cl)c2)no1,i,0,-0.35,63*[fluorescence artefact?],6
Cn1cc([N+](=O)[O-])c(C(=O)N/N=C/c2ccc3c(c2)OCO3)n1,i,2,-0.57,-1,78*
Cc1ccc(NC(=S)/N=C(\N)Nc2nc(C)c3cc(C)c(C)cc3n2)cc1C,i,1,.,-2,-10
Cc1ccc(-n2c(C)cc(C)c(C#N)c2=O)cc1C,i,1,-0.72,-2,0
c1csc(-c2nn3c(Cn4cnc5ccccc54)nnc3s2)c1,i,-1,-0.16,33*,48
C=CCC(c1ccccc1)N(C(C)=O)c1ccco1 (centres undefined),i,1,3.6*,-1,.
C/C(=C\C(=O)c1ccc(Cl)cc1)Nc1ccc(N2CCOCC2)cc1,+,0,0.41,4,17
O=C(CCCc1ccccc1)Nc1cccnc1,i,1,.,-6,18
Cc1cccc(NC(=O)CN2C(=O)N/C(=C/c3cc(C)n(-c4ccncc4)c3C)C2=O)c1,i,1,-0.09,6,7
O=C(Cn1c(C(F)(F)F)nc2ccccc21)N=Nc1c(O)[nH]c2ccc(Br)cc12,i,0,.,-2,30
CC(C)(C)c1ccc(CCC2OCC(C[N+]3(C)CCOCC3)O2)cc1 (centres undefined),.,1,-0.4,91*,.
COc1ccc(/C=N/n2c(-c3cccs3)n[nH]c2=S)cc1,i,1,.,33*,15
Cc1ccc(NC(=O)CSc2ccccn2)cc1S(=O)(=O)N1CCOCC1,i,1,-0.98,1,74*
CCc1ccc2c(c1)cc(CN(C(=S)Nc1ccccc1C)C1CC1)c1nnnn12,i,0,0.64,-10,.
N#Cc1c(N)n(CCc2ccc(F)cc2)c2nc3ccccc3nc12,i,-1,-0.08,-8,-20
S=C(Nc1ccccc1Oc1ccccc1)Nc1cccc(Cl)c1Cl,i,1,-0.15,-1,.
O=C(NCc1cccs1)C12CC3CC(CC(C3)C1)C2,i,1,1.1,2,82*
CCCCN(CC)CCCNC(=S)Nc1ccc2nc(N3CCN(C)CC3)cc(C)c2c1,+,1,1.2,-3,.
N/C(Cc1ccc([N+](=O)[O-])cc1)=N\OC(=O)c1ccccc1F,i,0,0.23,0,.
Cc1nonc1NC(=O)CSc1nc2c(C)cccc2cc1C#N,+,0,.,-3,i
CCc1nc(SCC(=O)c2cccs2)c2oc3ccccc3c2n1,i,1,-1.3,-38,16
CC(C)[C@H](N)c1nnc(SC/C=C/c2ccccc2)o1,i,0,-0.68,3,-14
SMILES,Autophagy mod,PERK inhibitor,Insulin prom up,eIF4E 4G PPI,Insulin prom inh
Cc1cccc(CCNC(=O)C2CCN(S(=O)(=O)c3c(C)noc3C)CC2)c1,i,0,-0.66,-3,23
O=C(O)c1ccccc1CSc1nnc2c(n1)[nH]c1ccccc12,.,3.1*,0.25,-1,.
O=C(Cn1c(=O)oc2cc(S(=O)(=O)N3CCCCC3)ccc21)N1CCc2ccccc21,+,2,-0.7,-3,.
Cn1c(=O)c2[nH]c(-c3ccccc3Cl)c(O)c2n(C)c1=O,i,1,-0.26,14,64*
Cc1cccc(C(=O)NC(C)C(c2cccs2)N2CCOCC2)c1 (centres undefined),.,-2,0.85,97*,.
COc1ccc2nc3ccccc3nc2c1NC(=O)c1ccc(Cl)cc1Cl,+,1,1.4,5,-31
CC[N+](C)(C)CC/C=C1/c2ccccc2Sc2ccc(Cl)cc21,.,1,-1.3,86*,.
N#Cc1c(N)nc(Sc2ccc(Cl)cc2)c(C#N)c1-c1ccccc1Cl,.,1,0.26,-4,.
COc1cc(OC)c(C(=O)Nc2cccc(C(C)=O)c2)cc1OC,i,-1,0.28,-1,-23
Cn1c(=O)c2c(nc(-n3ccnc3)n2Cc2ccc([N+](=O)[O-])cc2)n(C)c1=O,i,1,0.12,-4,.
COc1ccc(-c2ccc3c(N)c(C(=O)c4cccc(OC)c4)sc3n2)cc1,+,-1,.,-17,-67
CC(=O)C1=C(C)NC(SCc2ccc(C#N)cc2)=C(C#N)C1c1ccco1 (centres undefined),i,1,-0.25,44*[fluorescence artefact?],66
O=c1c2[nH]c3ccc(Br)cc3c2ncn1Cc1ccncc1,.,1,0.46,-11,.
COc1cc2oc(-c3ccc(O)cc3)cc(=O)c2c(O)c1OC,.,.,-1,58*,.
Cc1ccc(S(=O)(=O)NCC(=O)OCC(=O)Nc2cccc(S(=O)(=O)NC3=NCCCCC3)c2)cc1,i,2,0.38,1,78*
O=C1NN(c2ccccc2)C(=O)/C1=C/c1ccc(Sc2cccc3ccccc23)o1,i,0,-0.49,5,7
Cc1ccc(OCC(=O)O/N=C(\N)Cc2ccc([N+](=O)[O-])cc2)cc1C,.,0,0,40*,.
Cc1ccc2c(c1)-c1nc3ccccc3cc1C2=NC1CCCCC1,i,0,.,3,.
CCn1c(=NC(=O)c2cccc(N3C(=O)CCC3=O)c2)sc2c(OC)ccc(OC)c21,i,0,-0.47,-2,.
CCOCCCNC(=O)C(NC(=O)c1ccc2c(c1)OCO2)c1ccc(OC)cc1 (centres undefined),i,0,-1,1,-21
CCc1ccc2c(c1)cc(CN(C(=S)Nc1ccccc1)C1CC1)c1nnnn12,+,0,1.4,-18,.
O=C(CCc1nc2ccccc2[nH]1)NCc1ccc2c(c1)OCO2,i,0,0.58,2,-40
CC(NC(=O)/C=C/c1ccco1)c1nc2ccccc2n1Cc1cccc(Cl)c1 (centres undefined),i,0,0,3,.
O=C(c1ccc(C(=O)N2CCCc3ccccc32)s1)N1CCCc2ccccc21,i,-1,-0.18,-3,-53
COc1ccc(C(c2sc3nc(C)nn3c2O)N2CCC(C(N)=O)CC2)cc1OC (centres undefined),i,-1,-0.59,0,80*
CN1\C(=C/C=C/C=C/C=[N+](C)C)C(C)(C)c2ccccc21,+,0,?,-20,i
C/C(=N\Nc1nc(N2CCCCCC2)nc(N2CCCCCC2)n1)c1ccccc1,i,1,-0.29,0,50
COc1ccc2nc(SCC(=O)N3CC(=O)Nc4ccccc43)c(C#N)cc2c1,i,0,-0.21,-81,23
C(=N\Nc1nc2ccccc2[nH]1)/c1ccc2c(c1)OCO2,i,-1,-0.98,-1,38

# Screening results from PubChem.
